In general, AC50 refers to the concentration giving half of the maximal activity seen.

Assay [1] addresses human Retinoic Acid Receptor gamma (RARg), RARG (gene 5916) (UniProt P13631). As to the kind of experiment: ATG_RARg_TRANS: Attagene TRANS-FACTORIAL HepG2 Assay for human Retinoic Acid Receptor gamma (RARg) (AID 2283009; active = hit-call score of the fitted dose curve at least 0.9, where 1 is the maximum). The essentials:
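Transient transfection of HepG2 with multi-reporter constructs, then 24 h chemical treatment. Total RNA isolated, reverse-transcribed, PCR-amplified, fluorescently labelled and resolved by capillary electrophoresis; activity scored as mRNA induction versus DMSO.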

Assay [2] deals with human RAR-related Orphan Receptor gamma (RORg), RORC (gene 6097) (UniProt P51449). As to the kind of experiment: ATG_RORg_TRANS: Attagene TRANS-FACTORIAL HepG2 Assay for human RAR-related Orphan Receptor gamma (RORg) (AID 2283011; active = hit-call score of the fitted dose curve at least 0.9, where 1 is the maximum). The essentials: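 Readout: reporter transcript induction (RT-PCR, fluorescent primer extension, capillary electrophoresis) after 24 h compound exposure of transiently transfected HepG2 cells carrying a RORg-Gal4 chimera and GAL4-UAS reporters; DMSO served as baseline, with increasing signal fitted.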

Assay [3] concerns the target Retinoic acid receptor RXR-alpha (Homo sapiens) (UniProt P19793). The assay is described as follows: ATG_RXRa_TRANS: Attagene TRANS-FACTORIAL HepG2 Assay for human Retinoid X Receptor alpha (RXRa) (AID 2283012; active = hit-call score of the fitted dose curve at least 0.9, where 1 is the maximum). The essentials: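 Transient transfection of human HepG2 with multiple GAL4-UAS reporter constructs; 24 h compound exposure; total RNA isolated, reverse-transcribed, PCR-amplified, 6-FAM labelled, HpaI-cut, resolved by capillary electrophoresis. Positive-direction fit versus DMSO.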

Assay [4] has as its target human Thyroid Receptor alpha (THRa1), THRA (gene 7067) (UniProt P10827). The assay is described as follows: ATG_THRa1_TRANS: Attagene TRANS-FACTORIAL HepG2 Assay for human Thyroid Receptor alpha (THRa1) (AID 2283014; active = hit-call score of the fitted dose curve at least 0.9, where 1 is the maximum). The essentials: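 HepG2 cells transiently transfected with multiplexed GAL4-UAS reporter units for exogenous chimeric THRa1-Gal4; reporter mRNA measured 24 h after dosing by RT-PCR, 6-FAM labelling, HpaI digestion and capillary electrophoresis. Gain-of-signal fitted versus DMSO baseline.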

Read-out in assay [5]: E-selectin (Homo sapiens) (UniProt P16581)
As to the kind of experiment: BSK_3C_Eselectin: BioMAP Diversity Plus: 3C Assay for Eselectin Biomarker Activity (AID 2283015).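 For outcome: cell surface E-selectin protein quantified by ELISA 24 h after dosing.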 The settings on record: primary human endothelial cells (HUVEC); actives raise or lower the signal. An outline of the steps: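 Primary human umbilical vein endothelial cells (3C system) were dosed with chemical and cell-surface E-selectin measured by ELISA 24 h later. Bidirectional curve fitting used DMSO as negative control and baseline.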

Read-out in assay [6]: Interleukin-1 alpha (IL1a), IL1A (gene 3552)
The assay is described as follows: BSK_BE3C_IL1a: BioMAP Diversity Plus: BE3C Assay for Interleukin-1 alpha (IL1a) Biomarker Activity (AID 2283016). As to conditions: primary human bronchial epithelial cells; actives raise or lower the signal. An outline of the steps:
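BE3C primary human bronchial epithelium; cpd 24 h; IL-1a by ELISA; bidirectional fit vs DMSO; parallel SRB (0.1% SRB, 10% TCA fix, 560 nm) for cytotoxicity.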

Read-out in assay [7]: Monocyte Chemoattractant Protein-1 (MCP1), CCL2 (gene 6347)
As to the kind of experiment: BSK_3C_MCP1: BioMAP Diversity Plus: 3C Assay for Monocyte Chemoattractant Protein-1 (MCP1) Biomarker Activity (AID 2283017). The settings on record: primary human endothelial cells (HUVEC); actives raise or lower the signal. An outline of the steps:
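Primary human umbilical vein endothelial cells (3C system) were exposed to test chemical for 24 h, after which MCP-1 was quantified by ELISA. Activity was fitted bidirectionally against DMSO as negative control and baseline.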

Read-out in assay [8]: Monocyte Chemoattractant Protein-1 (MCP1), CCL2 (gene 6347)
As to the kind of experiment: BSK_4H_MCP1: BioMAP Diversity Plus: 4H Assay for Monocyte Chemoattractant Protein-1 (MCP1) Biomarker Activity (AID 2283018). The settings on record: primary human endothelial cells (HUVEC); actives raise or lower the signal. An outline of the steps:
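ELISA read-out of MCP-1 from human vascular endothelial primary cells taken at 24 hours after compound exposure. Activity was fitted in both directions relative to DMSO, which served as negative control.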

Read-out in assay [9]: Human Leukocyte Antigen - DR isotype (HLADR), HLA-DRA (gene 3122)
The assay is described as follows: BSK_3C_HLADR: BioMAP Diversity Plus: 3C Assay for Human Leukocyte Antigen - DR isotype (HLADR) Biomarker Activity (AID 2283019). As to conditions: primary human endothelial cells (HUVEC); actives raise or lower the signal. The essentials: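 Primary human umbilical vein endothelial cells (3C system) were dosed with compound and cell-surface HLA-DR was quantified by ELISA at 24 h. Activity was fitted bidirectionally against DMSO as negative control and baseline.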

Read-out in assay [10]: Interleukin-8 (IL8), CXCL8 (gene 3576)
The assay is described as follows: BSK_3C_IL8: BioMAP Diversity Plus: 3C Assay for Interleukin-8 (IL8) Biomarker Activity (AID 2283020). As to conditions: primary human endothelial cells (HUVEC); actives raise or lower the signal. The essentials: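 ELISA read-out of IL-8 from human umbilical vein endothelium, measured 24 h after chemical dosing. Activity is expressed relative to DMSO negative control, with both increases and decreases fitted.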

Read-out in assay [11]: Monokine induced gamma interferon (MIG), CXCL9 (gene 4283)
As to the kind of experiment: BSK_3C_MIG: BioMAP Diversity Plus: 3C Assay for Monokine induced gamma interferon (MIG) Biomarker Activity (AID 2283021).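 For AC50: MIG protein level measured by immunoassay in the treated endothelial cultures.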 The settings on record: primary human endothelial cells (HUVEC); actives raise or lower the signal. An outline of the steps: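 Read-out is ELISA detection of MIG on human umbilical vein endothelial cells, taken 24 h after dosing. Gain or loss of signal was scored relative to DMSO controls using bidirectional curve fitting.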

For assay [12], the target named is human Vitamin D Receptor (VDR), VDR (gene 7421) (UniProt P11473). As to the kind of experiment: ATG_VDR_TRANS: Attagene TRANS-FACTORIAL HepG2 Assay for human Vitamin D Receptor (VDR) (AID 2283022; active = hit-call score of the fitted dose curve at least 0.9, where 1 is the maximum). The essentials:
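HepG2 cells were transiently transfected with multiple GAL4-UAS reporter units, so signal reflects exogenous chimeric receptor-Gal4 activity. After 24 h compound exposure, reporter mRNA was measured by RT-PCR, fluorescent labelling and capillary electrophoresis, fitted for gain of signal versus DMSO.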

Assay [13] is described as follows: BSK_3C_SRB: Viability Assessment in the BioMAP Diversity Plus: 3C Assay (AID 2283023).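 Note: fitted both ways against DMSO so a hit may be signal rise or drop.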 As to conditions: primary human endothelial cells (HUVEC). The essentials:
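Primary human umbilical vein endothelial cells in the 3C system were read 24 h after compound dosing. Total protein was stained with 0.1% sulforhodamine B after 10% TCA fixation and read at 560 nm, with bidirectional fitting against DMSO as baseline.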

Read-out in assay [14]: Matrix Metallopeptidase 1 (MMP1), MMP1 (gene 4312)
The assay is described as follows: BSK_BE3C_MMP1: BioMAP Diversity Plus: BE3C Assay for Matrix Metallopeptidase 1 (MMP1) Biomarker Activity (AID 2283024). As to conditions: primary human bronchial epithelial cells; actives raise or lower the signal. The essentials: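 Human bronchial epithelial cells (BE3C system) exposed to compound for 24 h; MMP1 then quantified by ELISA. Activity was fitted in both directions relative to DMSO.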

Assay [15] can be described thus: BSK_3C_Vis: BioMAP Diversity Plus: 3C Assay for Morphology Visualization (AID 2283025).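 For AC50: light microscopy image of cell morphology used as background control.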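 Note: fitted both ways so gain or loss versus DMSO counts.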 The settings on record: primary human endothelial cells (HUVEC). An outline of the steps:
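Chemicals were added to primary human umbilical vein endothelium, cells were incubated 24 h, and morphology was then visualized by light microscopy. Gain or loss of signal was fitted bidirectionally relative to DMSO.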

Read-out in assay [16]: Pselectin, SELP (gene 6403)
The assay is described as follows: BSK_4H_Pselectin: BioMAP Diversity Plus: 4H Assay for Pselectin Biomarker Activity (AID 2283026). As to conditions: primary human endothelial cells (HUVEC); actives raise or lower the signal. The essentials: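 ELISA read-out of P-selectin on human umbilical vein endothelium after 24 h of dosing. Values derive from bidirectional fitting relative to DMSO. Parallel SRB protein staining flagged overt cytotoxicity.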

The nature of assay [17]: BSK_4H_SRB: Viability Assessment in the BioMAP Diversity Plus: 4H Assay (AID 2283027).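 For AC50: curves fitted both ways versus DMSO so AC50 may be loss or gain.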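 Note: cells exposed to compound for 24 h before staining.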 As to conditions: primary human endothelial cells (HUVEC). The essentials: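 Human umbilical vein endothelial cells, 24 h after chemical dosing; total protein measured by 0.1% sulforhodamine B staining after 10% TCA fixation, read at 560 nm. Bidirectional fitting against DMSO.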
Assay [18] in a line: BSK_BE3C_SRB: Viability Assessment in the BioMAP Diversity Plus: BE3C Assay (AID 2283028).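 For AC50: fitted both ways so AC50 may mark signal gain or loss versus DMSO.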 As to conditions: primary human bronchial epithelial cells. An outline of the steps:
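Human primary bronchial epithelial cells were exposed to test chemicals for 24 h. Total protein in parallel cultures was then measured by staining with 0.1% sulforhodamine B after 10% TCA fixation, with absorbance read at 560 nm. Activity was fitted bidirectionally against DMSO.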

Read-out in assay [19]: Thrombomodulin, THBD (gene 7056)
As to the kind of experiment: BSK_3C_Thrombomodulin: BioMAP Diversity Plus: 3C Assay for Thrombomodulin Biomarker Activity (AID 2283029). As to conditions: primary human endothelial cells (HUVEC); actives raise or lower the signal. An outline of the steps: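 Read-out is ELISA of thrombomodulin on human umbilical vein endothelium 24 h after chemical dosing. Gain or loss of signal is scored relative to DMSO. Overt cytotoxicity is checked in parallel cultures by sulforhodamine B staining.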

Assay [20] addresses human Retinoid X Receptor beta (RXRb), RXRB (gene 6257) (UniProt P28702). The assay is described as follows: ATG_RXRb_TRANS: Attagene TRANS-FACTORIAL HepG2 Assay for human Retinoid X Receptor beta (RXRb) (AID 2283013; active = hit-call score of the fitted dose curve at least 0.9, where 1 is the maximum). An outline of the steps:
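Transfect HepG2 with GAL4-UAS multi-reporter constructs (chimeric NR-Gal4, TRANS format); dose compound 24 h; isolate RNA, RT-PCR, FAM primer extension, HpaI digest; quantify by capillary electrophoresis; positive direction vs DMSO.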

Results filed as inconclusive are left out. The source holds several records for some structures; these can differ, active in one and inactive in another. Calls of active or inactive are those of the source. Rule for the calls, unless noted: active = hit-call score of the fitted dose curve at least 0.9, where 1 is the maximum; inactive = score below 0.9.

Sequence of E-selectin (Homo sapiens) (P16581 whole entry, looked up): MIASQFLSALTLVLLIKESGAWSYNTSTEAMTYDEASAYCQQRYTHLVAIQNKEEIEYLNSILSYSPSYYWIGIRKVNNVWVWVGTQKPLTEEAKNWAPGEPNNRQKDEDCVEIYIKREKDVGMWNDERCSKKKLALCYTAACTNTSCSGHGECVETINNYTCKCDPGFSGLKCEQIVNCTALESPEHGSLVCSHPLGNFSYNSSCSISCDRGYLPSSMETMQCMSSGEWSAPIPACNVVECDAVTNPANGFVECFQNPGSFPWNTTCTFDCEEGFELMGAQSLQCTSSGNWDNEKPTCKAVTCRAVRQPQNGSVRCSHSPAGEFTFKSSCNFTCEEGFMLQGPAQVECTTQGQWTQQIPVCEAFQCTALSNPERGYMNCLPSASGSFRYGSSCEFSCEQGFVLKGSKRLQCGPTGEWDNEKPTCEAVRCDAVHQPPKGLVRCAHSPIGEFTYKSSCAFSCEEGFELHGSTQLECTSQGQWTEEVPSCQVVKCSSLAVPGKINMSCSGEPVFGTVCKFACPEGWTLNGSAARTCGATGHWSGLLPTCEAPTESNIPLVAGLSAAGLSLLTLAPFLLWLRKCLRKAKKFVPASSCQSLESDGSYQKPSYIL
Sequence of human Retinoic Acid Receptor gamma (RARg), RARG (gene 5916) (P13631 whole entry, looked up): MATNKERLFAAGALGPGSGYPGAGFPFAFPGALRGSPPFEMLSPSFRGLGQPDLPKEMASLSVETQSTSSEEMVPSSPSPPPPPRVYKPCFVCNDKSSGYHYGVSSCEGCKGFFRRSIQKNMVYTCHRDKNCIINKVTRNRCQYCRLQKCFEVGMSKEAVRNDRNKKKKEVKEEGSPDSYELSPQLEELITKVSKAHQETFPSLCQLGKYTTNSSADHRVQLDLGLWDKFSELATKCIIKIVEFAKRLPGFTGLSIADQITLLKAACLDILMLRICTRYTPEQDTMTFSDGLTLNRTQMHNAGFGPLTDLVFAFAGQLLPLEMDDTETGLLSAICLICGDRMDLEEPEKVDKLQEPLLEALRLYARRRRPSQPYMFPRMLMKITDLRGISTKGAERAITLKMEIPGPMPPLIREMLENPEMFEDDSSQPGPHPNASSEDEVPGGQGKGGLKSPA
Sequence of human RAR-related Orphan Receptor gamma (RORg), RORC (gene 6097) (P51449 whole entry, looked up, the tested form may be a part): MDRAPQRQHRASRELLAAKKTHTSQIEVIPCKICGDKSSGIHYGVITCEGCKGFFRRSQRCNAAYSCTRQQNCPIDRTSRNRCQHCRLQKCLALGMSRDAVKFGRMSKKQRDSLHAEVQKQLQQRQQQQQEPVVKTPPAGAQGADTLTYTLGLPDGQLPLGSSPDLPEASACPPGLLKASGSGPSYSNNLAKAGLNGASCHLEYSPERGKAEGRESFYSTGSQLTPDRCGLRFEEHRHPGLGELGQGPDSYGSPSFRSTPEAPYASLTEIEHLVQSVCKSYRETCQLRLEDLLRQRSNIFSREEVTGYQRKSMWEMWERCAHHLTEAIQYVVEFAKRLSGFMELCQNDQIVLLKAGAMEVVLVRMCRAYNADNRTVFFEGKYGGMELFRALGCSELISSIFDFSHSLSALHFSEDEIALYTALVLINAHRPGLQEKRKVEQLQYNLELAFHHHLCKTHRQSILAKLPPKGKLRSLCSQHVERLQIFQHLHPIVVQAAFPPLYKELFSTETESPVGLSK
Sequence of human Retinoid X Receptor beta (RXRb), RXRB (gene 6257) (P28702 whole entry, looked up, the tested form may be a part): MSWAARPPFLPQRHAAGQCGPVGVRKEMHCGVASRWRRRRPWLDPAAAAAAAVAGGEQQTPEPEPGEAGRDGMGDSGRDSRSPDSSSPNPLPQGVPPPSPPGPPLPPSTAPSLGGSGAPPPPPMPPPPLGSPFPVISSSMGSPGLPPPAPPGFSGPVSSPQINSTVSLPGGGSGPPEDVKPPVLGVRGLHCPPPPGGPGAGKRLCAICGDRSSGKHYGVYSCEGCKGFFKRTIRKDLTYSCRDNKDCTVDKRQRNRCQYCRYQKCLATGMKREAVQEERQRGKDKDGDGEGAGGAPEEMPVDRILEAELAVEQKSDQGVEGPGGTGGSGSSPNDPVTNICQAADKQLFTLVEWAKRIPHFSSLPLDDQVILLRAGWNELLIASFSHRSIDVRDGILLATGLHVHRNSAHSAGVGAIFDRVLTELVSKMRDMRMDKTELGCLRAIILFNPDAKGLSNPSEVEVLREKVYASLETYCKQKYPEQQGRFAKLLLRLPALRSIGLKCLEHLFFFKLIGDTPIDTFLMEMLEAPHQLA
Sequence of human Thyroid Receptor alpha (THRa1), THRA (gene 7067) (P10827 whole entry, looked up, the tested form may be a part): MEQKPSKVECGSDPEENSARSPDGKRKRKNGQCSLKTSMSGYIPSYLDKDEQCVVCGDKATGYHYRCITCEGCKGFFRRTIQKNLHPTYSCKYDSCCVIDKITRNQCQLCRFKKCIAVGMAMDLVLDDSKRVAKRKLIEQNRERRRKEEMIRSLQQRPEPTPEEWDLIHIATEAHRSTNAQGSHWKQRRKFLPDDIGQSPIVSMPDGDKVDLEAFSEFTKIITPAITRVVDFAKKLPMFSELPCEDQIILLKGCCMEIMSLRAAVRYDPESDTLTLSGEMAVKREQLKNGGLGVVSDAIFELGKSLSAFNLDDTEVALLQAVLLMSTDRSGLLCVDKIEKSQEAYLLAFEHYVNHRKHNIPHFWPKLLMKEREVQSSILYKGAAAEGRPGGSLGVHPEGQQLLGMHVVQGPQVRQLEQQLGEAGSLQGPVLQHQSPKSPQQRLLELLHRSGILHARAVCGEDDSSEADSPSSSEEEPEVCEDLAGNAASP
Sequence of Retinoic acid receptor RXR-alpha (Homo sapiens) (P19793 whole entry, looked up, the tested form may be a part): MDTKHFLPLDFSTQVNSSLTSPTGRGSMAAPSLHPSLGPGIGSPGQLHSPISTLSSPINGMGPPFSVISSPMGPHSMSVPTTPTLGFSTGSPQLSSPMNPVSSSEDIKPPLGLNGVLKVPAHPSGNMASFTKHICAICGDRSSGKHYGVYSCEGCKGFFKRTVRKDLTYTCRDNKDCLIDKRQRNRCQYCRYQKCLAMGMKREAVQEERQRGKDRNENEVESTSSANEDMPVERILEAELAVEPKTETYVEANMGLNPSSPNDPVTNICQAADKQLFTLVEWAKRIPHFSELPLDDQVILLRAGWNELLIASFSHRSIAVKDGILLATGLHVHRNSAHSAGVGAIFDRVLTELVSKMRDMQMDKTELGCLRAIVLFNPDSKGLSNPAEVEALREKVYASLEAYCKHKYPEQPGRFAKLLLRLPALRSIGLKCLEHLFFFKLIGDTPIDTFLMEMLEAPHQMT
Sequence of human Vitamin D Receptor (VDR), VDR (gene 7421) (P11473 whole entry, looked up, the tested form may be a part): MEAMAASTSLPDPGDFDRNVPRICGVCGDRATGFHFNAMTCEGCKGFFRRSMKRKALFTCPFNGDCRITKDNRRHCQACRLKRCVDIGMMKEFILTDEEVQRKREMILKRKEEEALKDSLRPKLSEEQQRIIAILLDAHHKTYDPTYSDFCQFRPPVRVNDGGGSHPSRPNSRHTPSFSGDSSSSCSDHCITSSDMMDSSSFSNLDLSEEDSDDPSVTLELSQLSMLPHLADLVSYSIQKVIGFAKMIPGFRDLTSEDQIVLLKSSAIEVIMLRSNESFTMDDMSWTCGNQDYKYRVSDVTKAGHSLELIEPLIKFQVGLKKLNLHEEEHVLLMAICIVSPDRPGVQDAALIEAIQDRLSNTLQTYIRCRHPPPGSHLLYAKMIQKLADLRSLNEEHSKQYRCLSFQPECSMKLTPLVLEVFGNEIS

For the compound `O=c1[nH]c2ccccc2c(=O)o1`, the result in assay [1], in [2] and in [3] was inactive.

Regarding `Cc1cccc(N)c1`, the result in assay [1], in assay [2], in [4], in assay [5], in assay [6] and in assay [7] was inactive. For the same compound, the outcome in assay [8], in [9], in assay [10], in [11], in assay [12] and in assay [13] was inactive. Besides, the result in [14], in assay [15], in [16], in [17], in [18] and in assay [19] was inactive.

On to `CC(C)Nc1ccc(Nc2ccccc2)cc1`, for which the compound was classed as inactive in [1], in assay [2], in [3], in assay [20], in assay [4] and in assay [14]. Further, the result in [19] was inactive. Besides, the AC50 was 10.6 µM (active) in assay [5]; 6.48 µM (active) in [6]; 9.95 µM (active) in [7]; 4.45 µM (active) in assay [9]; 12.8 µM (active) in assay [10]; 20 µM (active) in assay [11]. Besides, the AC50 in assay [15] is 9.94 µM (active); in assay [16], 7.42 µM (active); in [17], 9.88 µM (active); in assay [18], 33.2 µM (active).

With `CCCCOCCOP(=O)(OCCOCCCC)OCCOCCCC`, the compound was classed as inactive in [1], in [2], in assay [20], in [5], in assay [6] and in assay [8]. The outcome in assay [10], in assay [11], in assay [12], in [14], in [16] and in [17] was inactive. The outcome in assay [18] and in assay [19] was inactive. Also, the AC50 is 24.8 µM (active) in assay [20], 3.97 µM (active) in assay [7], 12.8 µM (active) in assay [9] and 37.5 µM (active) in assay [15].

These data come from PubChem BioAssay (EPA / NIEHS).
